Screens deposited in PubChem by several laboratories.
ERa SRC1 inh – ER-alpha (human) coactivator binding inhibition; P03372; TR-FRET ER-alpha LBD / SRC-1 peptide, estradiol-bound; inhibition, % at 25.6 µM; 1.7% of 86,000 active; AID 629; in the data active = inhibition above about 50%;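 note: 0% = receptor plus peptide control and 100% = peptide only without receptor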
MRP-1 activ – activates MRP-1. H69AR cells + doxorubicin, viability rescue, CellTiter-Glo. viability increase, % at 10 µM. 0.61% of 140,000 active;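 active = viability gain under doxorubicin at or above a set limit, the compound median plus 3 SD, cut at about 4.7% in these data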;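 note: MRP-1 overexpressing cells given doxorubicin 25 µM after compound pretreatment; 18-22 h compound pretreatment then 72 h with doxorubicin before readout; 0% = doxorubicin-only wells and 100% = vehicle-treated cells without doxorubicin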
MRP reversal – compounds reversing MRP-mediated drug resistance | AID 602 | 0.04% of 85,000 active | differential viability (reversal), % at 10 µM | H69AR cells + 2 uM doxorubicin, CellTiter-Glo, 72 h;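 active = viability drop by adding the cancer drug above about 55%, with treated viability meeting a 40% cutoff, limit read from the data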;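 note: viability without doxorubicin minus viability with 2 µM doxorubicin for each compound; larger differential means the compound sensitizes cells more to doxorubicin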
ERa SRC1 pot – enhances coactivator binding to human estrogen receptor alpha; TR-FRET ERalpha-LBD/SRC-Cy5 coactivator binding, 2 h; 100 = basal binding, no effect; coactivator binding (% of control), % at 25.6 µM; 1.3% of 86,000 active; AID 639; in the data active = activity above about 200%;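 note: binding measured in presence of low estradiol as agonist stimulus; 0% = peptide alone without receptor and 100% = receptor with peptide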
ERb SRC1 inh – ER-beta (human) coactivator binding inhibition; Q92731; TR-FRET ER-beta LBD / SRC1-Cy5 peptide binding; receptor agonist-loaded with 1 µM estradiol; inhibition, % at 25.6 µM; 1.3% of 86,000 active; AID 633;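 active = compounds whose percent inhibition of the receptor-coactivator binding signal exceeds about 50% in the single-dose screen, limit read from the data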;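 note: 0% = receptor plus peptide wells without compound and 100% = peptide-only wells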
Target sequence (Q92731 whole entry, looked up, the tested form may be a part): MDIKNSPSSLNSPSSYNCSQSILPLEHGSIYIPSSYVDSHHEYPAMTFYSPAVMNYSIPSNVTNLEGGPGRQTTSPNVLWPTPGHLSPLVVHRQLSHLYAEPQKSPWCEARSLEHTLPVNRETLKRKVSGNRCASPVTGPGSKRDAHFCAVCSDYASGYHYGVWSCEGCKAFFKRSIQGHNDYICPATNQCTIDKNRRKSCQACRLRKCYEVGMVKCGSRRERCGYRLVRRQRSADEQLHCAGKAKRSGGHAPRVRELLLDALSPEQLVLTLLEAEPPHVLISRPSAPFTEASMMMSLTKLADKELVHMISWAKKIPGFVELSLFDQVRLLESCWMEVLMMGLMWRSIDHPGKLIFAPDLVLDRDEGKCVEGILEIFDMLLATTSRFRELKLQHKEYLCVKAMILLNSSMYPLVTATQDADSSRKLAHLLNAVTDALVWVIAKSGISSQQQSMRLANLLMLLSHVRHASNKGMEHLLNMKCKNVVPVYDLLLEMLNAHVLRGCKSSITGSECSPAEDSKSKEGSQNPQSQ
The depositor's hits bear a star; [ ] = dose if it differs, or a comment. The list is not random: actives were taken first. Their share in the collection is about 2.7%.

How did NNC(=O)[C@H]1C[C@@H]1c1ccccc1 do in these assays?
MRP-1 activ: 0

Results for CC1CCc2c(sc(NC(=O)c3ccc(Cn4cc([N+](=O)[O-])cn4)o3)c2C#N)C1 (centres undefined) ?
ERa SRC1 inh: 61*; MRP-1 activ: 3; MRP reversal: 13; ERa SRC1 pot: 70; ERb SRC1 inh: 64*

Results for CCOc1ncccc1C(=O)OCc1cc(=O)oc2c(C)c(C)ccc12 ?
ERa SRC1 inh: 48; MRP-1 activ: -2; MRP reversal: -20; ERa SRC1 pot: 287*[fluorescence artefact?]; ERb SRC1 inh: 44

What do the screens show for `COc1ccccc1-c1nnc(SC2CCc3ccccc3NC2=O)s1` (centres undefined)?
ERa SRC1 inh: -9; MRP-1 activ: 6.3*; MRP reversal: 1; ERa SRC1 pot: 111; ERb SRC1 inh: -11

How did CSc1nnc(-c2ccc(NC(=O)CCc3ccccc3)cc2)n1C do in these assays?
ERa SRC1 inh: 1; MRP-1 activ: -2; MRP reversal: 6; ERa SRC1 pot: 105; ERb SRC1 inh: -8

Results for CCn1cnc2c1c(=O)n(CC(=O)N1CCc3ccccc31)c(=O)n2Cc1ccccc1 ?
ERa SRC1 inh: -8; MRP-1 activ: 2; MRP reversal: 3; ERa SRC1 pot: 139; ERb SRC1 inh: -10

What do the screens show for `COc1ccc(CCNC(=O)COc2ccc(S(=O)(=O)NC3CCCCC3)cc2Cl)cc1`?
MRP-1 activ: -2

Results for O=C(c1cc2sccc2n1Cc1ccccc1)N1CCc2ccccc21 ?
ERa SRC1 inh: 14; MRP-1 activ: -3; MRP reversal: -4; ERa SRC1 pot: 509*; ERb SRC1 inh: 5

Results for c1ccc2[nH]c3cc4ncnc4cc3nc2c1 ?
MRP-1 activ: 0

Results for Cc1ccc2[nH]c(=S)cc(C)c2c1 ?
ERa SRC1 inh: 16; MRP-1 activ: -1; MRP reversal: -8; ERa SRC1 pot: 83; ERb SRC1 inh: 60*[fluorescence artefact?]

Results for COc1ccccc1-c1cc(C(=O)NC(C)c2ccccc2)no1 (centres undefined) ?
ERa SRC1 inh: -9; MRP-1 activ: 5.1*; MRP reversal: -4; ERa SRC1 pot: 276*[fluorescence artefact?]; ERb SRC1 inh: -23

Results for O=C(COC(=O)c1ccccc1)NCc1ccco1 ?
ERa SRC1 inh: 76*[fluorescence artefact?]; MRP-1 activ: 0; MRP reversal: 10; ERa SRC1 pot: 88; ERb SRC1 inh: 60*

How did O=C(O)c1ccccc1C(=O)Nc1nccs1 do in these assays?
MRP-1 activ: -3

Results for COc1ccc(CCNC(=O)COC(=O)c2ccco2)cc1OC ?
ERa SRC1 inh: -7; MRP-1 activ: 0; MRP reversal: 2; ERa SRC1 pot: 113; ERb SRC1 inh: 78*[fluorescence artefact?]

How did Cn1c(=O)c(C(=O)Nc2ccccn2)c(O)c2ccccc21 do in these assays?
ERa SRC1 inh: -5; MRP-1 activ: -3; MRP reversal: -10; ERa SRC1 pot: 286*[fluorescence artefact?]; ERb SRC1 inh: 10

What do the screens show for `Fc1ccc(C2=CC(c3ccco3)n3ncnc3N2)cc1` (centres undefined)?
MRP-1 activ: -3

How did COc1ccc(NC(=O)CN(c2ccccc2)S(=O)(=O)N(C)C)cc1OC do in these assays?
ERa SRC1 inh: 63*[fluorescence artefact?]; MRP-1 activ: 0; MRP reversal: 2; ERa SRC1 pot: 69; ERb SRC1 inh: 57*

Results for COc1ccc(OCC(=O)Nc2cc(-c3nn(C)c(=O)c4ccccc34)ccc2OC)cc1 ?
ERa SRC1 inh: 8; MRP-1 activ: -1; MRP reversal: 2; ERa SRC1 pot: 677*[fluorescence artefact?]; ERb SRC1 inh: 2

How did CC1(C)C(=O)Nc2ccccc2N1C(=O)COc1ccc(S(=O)(=O)N2CCOCC2)cc1Cl do in these assays?
ERa SRC1 inh: 85*[fluorescence artefact?]; MRP-1 activ: -1; MRP reversal: 5; ERa SRC1 pot: 23; ERb SRC1 inh: 88*[fluorescence artefact?]

What do the screens show for `Cc1nc(N2CCOCC2)c(C#N)c2c1COC(C)(C)C2`?
ERa SRC1 inh: 2; MRP-1 activ: -5; MRP reversal: -2; ERa SRC1 pot: 118; ERb SRC1 inh: -7

How did COc1ccc(-c2ccc(-c3noc(-c4ccccc4)n3)c(OC)n2)cc1 do in these assays?
ERa SRC1 inh: 40; MRP-1 activ: -2; MRP reversal: 2; ERa SRC1 pot: 139; ERb SRC1 inh: 44

How did Cc1nc(-c2ccc(NC(=O)CC(C)C)cc2)cs1 do in these assays?
MRP-1 activ: 1

How did O=C(NCc1ccco1)c1cnn2c(C(F)(F)F)cc(-c3ccccc3)nc12 do in these assays?
ERa SRC1 inh: 7; MRP-1 activ: -4; MRP reversal: -16; ERa SRC1 pot: 142; ERb SRC1 inh: -3
